UGM FP inh: M. tuberculosis UGM enzyme inhibitors, primary screen, biochemical, fluorescence polarization, single point; AID 504406, 2011; actives 0.06% (n = 320,000); purified UGM, fluorescence polarization probe displacement; inhibition, % at 10 µM; UDP-galactopyranose mutase (Mycobacterium tuberculosis (strain ATCC 25618 / H37Rv)), …; in the data active = inhibition above about 10%, passing the limit was not always enough
Rv3671c protease: Rv3671c serine protease inhibitors, primary screen, biochemical, fluorescence polarization, M. tuberculosis H37Rv | P9WHR9 | inhibition, % at 5.96 µM | actives 0.048% (n = 320,000);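 also: extracellular domain of Rv3671c used as enzyme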
Target sequence (P9WHR9 whole entry, looked up, the tested form may be a part): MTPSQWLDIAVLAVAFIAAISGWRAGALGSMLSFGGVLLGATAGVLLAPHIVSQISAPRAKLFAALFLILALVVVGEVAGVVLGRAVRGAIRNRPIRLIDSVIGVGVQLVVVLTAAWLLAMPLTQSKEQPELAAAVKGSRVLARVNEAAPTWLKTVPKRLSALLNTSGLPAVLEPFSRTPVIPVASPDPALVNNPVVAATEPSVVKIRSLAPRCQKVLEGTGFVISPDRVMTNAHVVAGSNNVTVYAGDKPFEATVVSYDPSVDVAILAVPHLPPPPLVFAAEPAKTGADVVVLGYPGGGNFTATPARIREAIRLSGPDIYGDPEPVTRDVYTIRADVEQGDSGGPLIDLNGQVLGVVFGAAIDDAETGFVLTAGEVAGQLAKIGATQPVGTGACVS
GDH-TPI inh: GDH-TPI coupling enzyme inhibitors, primary screen, artefact control for M. tuberculosis FBA inhibitor project, biochemical, absorbance, full deck. GDH-TPI coupled enzyme counterscreen, NADH absorbance. actives 1.2% (n = 360,000). inhibition, % at 4.8 µM; in the data active = inhibition above about 30%
Mtb betalactam: beta-lactam sensitization of Mtb H37Rv, H37Rv. M. tuberculosis H37Rv growth with meropenem, percent inhibition. inhibition, % at 25 µM. actives 0.27% (n = 330,000). AID 434955, 2010; call rule not given here;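 also: growth measured after seven days incubation then overnight dye step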
RecA splice inh: Mtb RecA intein splicing inhibitors, primary screen, biochemical, fluorescence, HTS. Protein RecA (Mycobacterium tuberculosis (strain ATCC 25618 / H37Rv)), P9WHJ3. cell-free RecA intein splicing. inhibition, % (test concentration not listed). actives 0.75% (n = 290,000); in the data active = inhibition above about 30%
FBA Mtb inh: Mtb FBA enzyme inhibitors, primary screen, biochemical, fluorescence, strain H37Rv; Fructose-bisphosphate aldolase (Mycobacterium tuberculosis (strain ATCC 25618 / H37Rv)), …; purified M. tuberculosis FBA, fluorescence read-out; inhibition, % at 1 µM; actives 2.3% (n = 360,000); in the data active = inhibition above about 27%
GFP chromo cs: counter-screen: blocks GFP chromophore formation, dose response, counter-screen, biochemical, fluorescence, homogeneous. shares compounds with RecA splice inh. cell-free GFP chromophore formation. EC50, µM. actives 83% (n = 2,100). AID 434968, 2010; call rule not given here
Rv3671c cf: Rv3671c serine protease inhibitors, retest, confirmation, biochemical, fluorescence polarization, M. tuberculosis H37Rv; shares compounds with Rv3671c protease; inhibition, % at 5.96 µM; actives 40% (n = 140)
A number is an active result; n = inactive; u = inconclusive; x = no result shown. Hits are enriched below; roughly 4% of the tested compounds scored in any of these assays. Rule as the data show it, unless noted: active = inhibition above about 38%; inactive = the rest.

SMILES	UGM FP inh	Rv3671c protease	GDH-TPI inh	Mtb betalactam	RecA splice inh	FBA Mtb inh	GFP chromo cs	others
O=C(N/N=C/c1cccc(Br)c1)c1ccc(Cn2cc(Br)cn2)o1	n	n	n	x	n	n	x
CC1CCN(C(=O)CSc2nnc(Cc3ccccc3)o2)CC1	n	n	n	n	n	n	x
CCCOc1cc(N)ccc1C(=O)OCCN(CC)CC	n	n	n	n	x	n	x
Cc1ccc(-c2[nH]nc3c2C(c2ccc(OC(=O)N4CCOCC4)cc2)C(C#N)=C(N)O3)cc1 (stereo unspecified)	n	n	n	n	82.4	n	10.5
O=C(N/N=C1\C/C(=N\NC(=O)c2ccncc2)c2ccccc21)c1ccncc1	n	n	n	n	94.6	n	1.15
O=C(c1ccc(CS(=O)c2ccccc2Cl)o1)N1CCN(C2CCCCC2)CC1 (stereo unspecified)	x	x	n	x	x	n	x
C[n+]1c2ccccc2nc2ccc(NCCO)cc21	n	43	n	n	64	n	12	Rv3671c cf=42
O=C(NCC(Cl)c1ccc2ccccc2c1)c1c(F)cccc1F (stereo unspecified)	n	n	n	n	n	n	x
Clc1ccc(Sc2oc(/C=N/n3cnnc3)cc2Br)cc1	n	n	n	n	62.5	n	22.4
Cc1[nH]c2ccccc2c1/C=N/Nc1nc2ccccc2[nH]1	n	59.3	n	n	33.9	n	n	Rv3671c cf=41.2
O=C(COC(=O)C1C2CC3OC(=O)C1C3C2)Nc1cccc(Cl)c1 (stereo unspecified)	n	n	n	n	x	n	x
COc1cc(/C=C2/C(=O)N(c3ccc(Br)cc3)N=C2C)cc([N+](=O)[O-])c1O	n	n	x	n	n	x	x
COc1ccc2c(c1)c(=O)oc1cc(OCC(=O)N3CCC(C)CC3)ccc12	n	n	n	n	n	n	x
CCCn1nc([N+](=O)[O-])c(C(C#N)c2nc3ccccc3s2)c(Cl)c1=O (stereo unspecified)	n	40	n	n	81	n	6.1	Rv3671c cf=n
CCOC(=O)C1=C(c2ccccc2)NC(N)=NC1c1ccc(OCc2ccc(C(=O)OC)cc2)cc1 (stereo unspecified)	n	n	n	n	46	n	26
COc1ccc2nc3cc(Cl)ccc3c(Nc3cc(C(C)C)c(O)cc3C)c2c1	n	40	n	n	73	n	0.75	Rv3671c cf=46
N#CC(C#N)=C(Nc1ccc(F)cc1)SCc1cccc(Br)c1	n	n	n	n	55	n	4.7
COCCCn1cnc2c(c1=O)c1nc3ccccc3nc1n2-c1ccc(C)cc1	n	n	n	n	n	n	x
Cc1[nH]nc2c1C1(CCC3(CC1)OCCO3)C(C#N)=C(N)O2	n	n	n	n	74	n	n
CN(C)c1ccc(/C=N/OC(=O)Nc2ccccc2Cl)cc1	n	n	n	n	n	n	x
O=C1c2ccccc2NC(c2ccccn2)N1c1ccc(Cl)cc1 (stereo unspecified)	n	n	n	n	n	n	x
O=c1c(-c2ccccc2)c(O)cc(-c2ccncc2)n1-c1ccc(Cl)cc1	n	n	n	n	n	n	x
CC1(C)CC(=O)N(c2cc(Cl)ccc2Cl)C(=O)C1	n	n	n	n	n	n	x
C/C(CC(=O)Nc1ccc(F)cc1F)=N\NC(=O)C(=O)N1CCCCC1	n	n	x	n	78.3	x	10.6
Cc1ccc(C2=NN(C(=O)CCl)C(c3ccco3)C2)o1 (stereo unspecified)	x	x	n	x	62.8	n	39.7
SMILES	UGM FP inh	Rv3671c protease	GDH-TPI inh	Mtb betalactam	RecA splice inh	FBA Mtb inh	GFP chromo cs	others
Cc1ccc(NC(=O)c2ccc3snnc3c2)cc1C	n	n	n	n	n	n	x
COc1ccc(C(C)(C)C)cc1NC(=O)CCc1c(C)noc1C	n	n	n	n	x	n	x
CCc1ccc(C(=O)COC(=O)C2=NN(c3ccccc3)C(=O)CC2)cc1	n	n	n	n	x	n	x
COc1ccc(C=NNC(=O)c2ccccc2NS(=O)(=O)c2cccs2)cc1O	n	n	n	n	x	n	x
CCN(CC(=O)Nc1c(F)cccc1F)C(=O)c1csc2c1CCCC2	n	n	n	n	x	n	x
Cc1ccc(NC(=O)CSCc2cc(=O)n3ccsc3n2)cc1	n	n	n	n	n	n	x
CCOc1ccc(N2CC(C(=O)NC3CCSC3=O)CC2=O)cc1 (stereo unspecified)	n	n	n	n	n	n	x
CC1=NN(c2ccc(C(=O)O)cc2)C(=O)CC1	n	n	n	n	n	n	x
O=C1NC(=S)NC1=Cc1ccco1	x	x	n	x	x	n	x
COc1cc(Cc2nccc3cc(OC)c(OC)cc23)c(S(=O)(=O)O)cc1OC	n	n	n	u	42	n	n
C[C@@H]1CCC(=O)N(CC[C@H](Oc2ccccc2)c2ccccc2)CC1	n	n	n	n	n	n	x
c1ccc(CNc2nc(NCc3ccccc3)c3ccccc3n2)cc1	n	n	n	n	60.0	n	22.8
O=C(Nc1ccccc1C(=O)NCc1cccnc1)c1ccccc1F	n	n	n	n	n	n	x
CCc1[nH]nc2c1C(c1ccsc1)C(C#N)=C(N)O2 (stereo unspecified)	n	n	n	n	77	n	26
CCNC(=O)c1ccccc1-c1nc(-c2ccccc2)no1	n	n	n	n	30	n	n
COc1cc(-c2[nH]nc3c2C(c2ccco2)C(C#N)=C(N)O3)cc(OC)c1OC (stereo unspecified)	n	n	n	n	79	n	9.1
COc1ccc2oc(C(=O)Nc3nc(-c4ccccn4)cs3)c(C)c2c1	n	n	n	n	n	n	x
